From PubChem BioAssay (Tox21)
Results filed as inconclusive are left out. Active and inactive are the calls of the source. Unless noted, calls follow the shape of the dose curve; as a rule, active = well fitted curve in the direction sought with a large enough effect in the repeat runs; inconclusive = weak or mixed curves; inactive = no such curve, though single readings can be large; an effect the other way counts as inactive or inconclusive.

What was measured:
[1] = qHTS assay for small molecule agonists of the p53 signaling pathway (AID 651631; calls by dose curve; also: nearly all actives have a fitted effect of over 15% in size)
Method in brief: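 Readout was fluorescence from the LiveBLAzer FRET substrate, applied for 2 h at room temperature after 16 h compound exposure at 37 °C. Cells were the p53RE-bla HCT-116 line, with beta-lactamase driven by p53 response elements.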

[2] = qHTS assay for small molecules that induce genotoxicity in human embryonic kidney cells expressing luciferase-tagged ATAD5 (AID 651632); also: nearly all actives have a fitted effect of over 15% in size
Method in brief: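 Luminescence read-out: after 16 hr compound exposure at 37C, ATAD5-luciferase HEK293T cells received Amplite, 30 min RT, then CCD imaging. A rise in signal marks genotoxic stress.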

[3] = qHTS assay for small molecule agonists of the p53 signaling pathway - cell viability (AID 651633; calls by dose curve; also: series mostly up to about 83 µM; nearly all actives have a fitted effect of over 30% in size)
Method in brief: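 p53RE-bla cells, seeded at 4,000 per well and rested 5 h at 37 C/5% CO2, received compounds in DMSO for 16 h at 37 C. CellTiter-Glo was then added, and luminescence was read after 30 min at room temperature to gauge cytotoxicity.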

[4] = qHTS assay for small molecules that induce genotoxicity in human embryonic kidney cells expressing luciferase-tagged ATAD5 - cell viability (AID 651634; calls by dose curve; also: nearly all actives have a fitted effect of over 25% in size)
Method in brief: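 HEK293T ATAD5-luc cells, 2,000/well; compound 15.5 hr, 37C/5% CO2; CellTiter-Fluor 30 min, 37C; fluorescence read.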

[5] = qHTS assay for small molecule disruptors of the mitochondrial membrane potential - cell viability (AID 720634; calls by dose curve;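 also: human HepG2 liver cancer cells; series mostly up to about 83 µM; nearly all actives have a fitted effect of over 20% in size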)
Method in brief: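 Luminescence from CellTiter-Glo (ATP content) gave viability in HepG2 cells, read in the same wells as the MMP dye assay after 1 hr compound exposure at 37 C.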

[6] = qHTS assay for small molecule disruptors of the mitochondrial membrane potential (AID 720635)
Method in brief: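 HepG2 cells (2,000/well) attached overnight at 37C, then took compound for 1 hr at 37C, 5% CO2. Mito-MPS dye was added for 30 min; fluorescence was read at 490/535 nm (monomers) and 540/590 nm (aggregates).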

[7] = qHTS assay to test for compound auto fluorescence at 590 nm (red) in HepG2 cells (AID 720674)
Method in brief: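 Compound auto-fluorescence is scored relative to Rose Bengal sodium, measured at 540/590 nm in live HepG2 cultures after 1 hr compound contact (37 C, 5% CO2).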

[8] = qHTS assay to test for compound auto fluorescence at 460 nm (blue) in HEK293 cells (AID 720678)
Method in brief: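 Measured: blue fluorescence (Ex 405/Em 460 nm) of compound-treated HEK293 cells, incubated overnight at 37C with 5% CO2 and scaled to triamterene equivalents.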

[9] = qHTS assay to test for compound auto fluorescence at 590 nm (red) in HEK293 cells (AID 720679)
Method in brief: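 Using HEK293 cells at 2,000 per well, the screen added 23 nL of each compound after cell attachment and incubated overnight (37C, 5% CO2). The plate reader then captured red-label fluorescence, Ex/Em 540/590nm.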

[10] = qHTS assay to test for compound auto fluorescence at 460 nm (blue) in HEK293 cell free culture (AID 720681)
Method in brief: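 Test compounds were pinned into cell-free culture medium (DMEM with 10% FBS) and fluorescence was read directly at Ex/Em 405/460 nm. Signals were expressed as fluorescence equivalents of triamterene, with DMSO vehicle as control.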

[11] = qHTS assay to test for compound auto fluorescence at 535 nm (green) in HEK293 cell free culture (AID 720682)
Method in brief: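 Compounds were pin-transferred into cell-free DMEM with 10% FBS, and green fluorescence was read at excitation 485 nm and emission 535 nm. Intensities were expressed as fluorescein-equivalent values.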

[12] = qHTS assay to test for compound auto fluorescence at 590 nm (red) in HEK293 cell free culture (AID 720683)
Method in brief: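 Tox21 10K library compounds were pinned into cell-free DMEM with 10% FBS and fluorescence was read at excitation 540 nm. Activity is expressed as Rose Bengal sodium equivalency.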

[13] = qHTS assay to test for compound auto fluorescence at 590 nm (red) in HepG2 cell free culture (AID 720684)
Method in brief: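 Ex 540 / Em 590 nm read of compound in cell-free MEM (10% FBS). Rose Bengal sodium reference.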

[14] = qHTS assay to test for compound auto fluorescence at 535 nm (green) in HepG2 cell free culture (AID 720686)
[15] = qHTS assay to test for compound auto fluorescence at 460 nm (blue) in HepG2 cells (AID 720687)
Method in brief: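 Cells (2,000/well in MEM with 10% FBS) attached overnight at 37 C, then were exposed to compound or DMSO for 1 hr at 37 C, 5% CO2. Fluorescence read at Ex/Em 405/460 nm, expressed as triamterene-equivalent signal.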

[16] = biological target: Glucocorticoid receptor (Homo sapiens) (UniProt P04150); test: qHTS assay to identify small molecule agonists of the glucocorticoid receptor (GR) signaling pathway (AID 720691; active = well fitted activation curve with a large enough effect in the signal ratio in the repeat runs, not every such curve was filed as active; the % refers to the signal ratio)
Glucocorticoid receptor (Homo sapiens), sequence (P04150 whole entry, looked up): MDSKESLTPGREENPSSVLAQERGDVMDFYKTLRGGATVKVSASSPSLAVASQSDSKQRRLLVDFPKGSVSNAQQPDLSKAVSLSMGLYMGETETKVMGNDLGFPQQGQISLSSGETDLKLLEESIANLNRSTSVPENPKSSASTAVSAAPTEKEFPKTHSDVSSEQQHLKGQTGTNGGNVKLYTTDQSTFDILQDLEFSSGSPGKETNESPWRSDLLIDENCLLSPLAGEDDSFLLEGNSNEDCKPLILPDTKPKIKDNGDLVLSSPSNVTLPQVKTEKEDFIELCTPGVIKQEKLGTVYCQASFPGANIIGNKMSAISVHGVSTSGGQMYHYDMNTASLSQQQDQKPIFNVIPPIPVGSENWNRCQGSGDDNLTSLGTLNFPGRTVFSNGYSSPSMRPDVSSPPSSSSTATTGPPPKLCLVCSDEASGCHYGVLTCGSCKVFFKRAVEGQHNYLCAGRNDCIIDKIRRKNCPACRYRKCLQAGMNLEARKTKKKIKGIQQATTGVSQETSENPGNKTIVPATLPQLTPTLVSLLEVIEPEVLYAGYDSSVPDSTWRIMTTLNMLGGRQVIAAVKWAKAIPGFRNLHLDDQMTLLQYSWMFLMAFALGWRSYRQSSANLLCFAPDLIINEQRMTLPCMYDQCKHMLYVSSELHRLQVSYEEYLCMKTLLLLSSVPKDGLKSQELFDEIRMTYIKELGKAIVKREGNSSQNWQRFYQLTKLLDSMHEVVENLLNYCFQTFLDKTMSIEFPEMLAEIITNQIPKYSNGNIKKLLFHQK
Method in brief: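 HeLa GR-bla reporter line; cells pre-incubated 4 h, compound in DMSO 18 h at 37 C; LiveBLAzer B/G FRET substrate 2 h RT; fluorescence intensity read-out.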

[17] = biological target: Glucocorticoid receptor (Homo sapiens) (UniProt P04150); test: qHTS assay to identify small molecule antagonists of the glucocorticoid receptor (GR) signaling pathway (AID 720692; active = well fitted inhibition curve with a large enough effect in the signal ratio in the repeat runs, not every such curve was filed as active; the % refers to the signal ratio)
Method in brief: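 Read-out: beta-lactamase FRET substrate fluorescence, 2 h at room temperature, in HeLa cells stably carrying a GRE-driven bla reporter. Compounds were co-incubated with 5 nM dexamethasone agonist (final) for 18 h at 37 C.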

[18] = qHTS assay to test for compound auto fluorescence at 535 nm (green) in HepG2 cells (AID 720675)
[19] = qHTS assay to test for compound auto fluorescence at 535 nm (green) in HEK293 cells (AID 720680)
[20] = qHTS assay to test for compound auto fluorescence at 460 nm (blue) in HepG2 cell free culture (AID 720685)
Method in brief: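 Cell-free plates of MEM plus 10% FBS received 23 nL compound or DMSO vehicle; blue-channel (405/460 nm) intensity scored against triamterene as reference fluorophore.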
% is scaled to controls: 0 for no effect and ±100 for the full control effect.

CCC(C)(O)CCC=C(C)C (stereo unspecified)
inactive: Potency [1] | Potency [2] | Potency [3] | Potency [4] | Potency [5] | Potency [6] | outcome [7] | Potency [8] | outcome [9] | Potency [10] | outcome [11] | outcome [12] | outcome [13] | outcome [14] | Potency [15] | Potency [16] | Potency [17]

Cc1cc(OI)c(C(C)C)cc1-c1cc(C(C)C)c(OI)cc1C
inactive: Potency [1] | Potency [2] | Potency [3] | Potency [4] | Potency [5] | outcome [7] | outcome [18] | Potency [8] | outcome [9] | outcome [19] | Potency [10] | outcome [11] | outcome [12] | outcome [13] | Potency [20] | outcome [14] | Potency [16]

CC(C)(CCl)c1ccccc1
inactive: Potency [1] | Potency [2] | Potency [3] | Potency [4] | Potency [5] | outcome [7] | outcome [18] | outcome [9] | outcome [19] | Potency [10] | outcome [11] | outcome [12] | outcome [13] | outcome [14] | Potency [15]

Cc1cnc(C)c(C)n1
inactive: Potency [1] | Potency [2] | Potency [3] | Potency [4] | Potency [5] | Potency [6] | outcome [18] | Potency [8] | outcome [19] | Potency [10] | outcome [11] | outcome [12] | outcome [13] | Potency [20] | outcome [14] | Potency [15] | Potency [16] | Potency [17]

CCOC(=O)c1ccccc1C
inactive: Potency [1] | Potency [2] | Potency [3] | Potency [4] | Potency [5] | Potency [8] | outcome [9] | outcome [19] | Potency [10] | outcome [11] | outcome [12] | outcome [13] | Potency [20] | outcome [14] | Potency [15] | Potency [16] | Potency [17]

CC(C)CCCC(=O)O
inactive: Potency [1] | Potency [2] | Potency [3] | Potency [4] | Potency [5] | Potency [6] | outcome [18] | Potency [8] | outcome [9] | outcome [19] | Potency [10] | outcome [11] | outcome [12] | outcome [13] | Potency [20] | outcome [14] | Potency [15] | Potency [16] | Potency [17]

CCCCCCCCCCCCCCCCBr
inactive: Potency [1] | Potency [2] | Potency [3] | Potency [4] | Potency [5] | fluorescence, relative to Rose Bengal [7] 0.0532% [at 18.6 µM] | fluorescence, % of fluorescein control [18] 0.118% [at 18.6 µM] | fluorescence, % of triamterene [8] -0.0281% [at 18.6 µM] | fluorescence, % of fluorescein [19] -0.0178% [at 18.6 µM] | fluorescence, % of fluorescent control [10] 0.102% [at 18.6 µM] | activity change [11] 0.0082% [at 18.6 µM] | fluorescence, % of fluorescent control [12] 0.0252% [at 18.6 µM] | fluorescence, % of Rose Bengal [13] 0.119% [at 18.6 µM] | fluorescence, % of fluorescent control [20] -0.0045% [at 18.6 µM] | fluorescence, % of fluorescein control [14] 0.0028% [at 18.6 µM] | fluorescence, % of fluorescent control [15] -0.0027% [at 18.6 µM]

CC(=N\O)/C(C)=N/O
inactive: Potency [1] | Potency [2] | Potency [3] | Potency [4] | Potency [5] | outcome [7] | outcome [18] | outcome [9] | outcome [19] | Potency [10] | outcome [11] | outcome [12] | outcome [13] | Potency [20] | outcome [14] | Potency [15]

CCC(C(=O)OCCOCCN(CC)CC)c1ccccc1 (stereo unspecified)
inactive: Potency [1] | Potency [2] | Potency [3] | Potency [4] | Potency [5] | Potency [6] | outcome [7] | Potency [8] | outcome [9] | Potency [10] | outcome [11] | outcome [12] | outcome [13] | Potency [20] | outcome [14] | Potency [16] | Potency [17]

CCOC(=N)CC(=O)OCC
inactive: Potency [1] | Potency [2] | Potency [3] | Potency [4] | Potency [5] | outcome [7] | outcome [18] | Potency [8] | outcome [9] | outcome [19] | Potency [10] | outcome [11] | outcome [12] | outcome [13] | Potency [20] | outcome [14]

CC1(C)C(=O)N(Br)C(=O)N1Cl
inactive: Potency [1] | Potency [2] | Potency [3] | Potency [4] | Potency [5] | outcome [7] | outcome [18] | Potency [8] | outcome [19] | Potency [10] | outcome [11] | outcome [12] | outcome [13] | Potency [20] | outcome [14] | Potency [15]

CCCCC(CC)COC(=O)COc1ccc(Cl)cc1C (stereo unspecified)
inactive: Potency [1] | Potency [2] | Potency [3] | Potency [4] | Potency [5] | outcome [7] | outcome [18] | Potency [8] | outcome [9] | outcome [19] | Potency [10] | outcome [11] | outcome [12] | outcome [13] | Potency [20] | outcome [14]

O=C(OCCOCCO)c1ccccc1Nc1cccc(C(F)(F)F)c1
inactive: Potency [1] | Potency [2] | Potency [3] | Potency [4] | Potency [5] | Potency [6] | fluorescence, relative to Rose Bengal [7] -0.199% [at 18.6 µM] | fluorescence, % of triamterene [8] -0.0212% [at 18.6 µM] | fluorescence, % of fluorescent control [9] 0.0507% [at 18.6 µM] | fluorescence, % of fluorescein [19] -0.0064% [at 18.6 µM] | fluorescence, % of fluorescent control [10] -0.158% [at 18.6 µM] | activity change [11] 0.0151% [at 18.6 µM] | fluorescence, % of fluorescent control [12] -0.579% [at 18.6 µM] | fluorescence, % of Rose Bengal [13] -0.0242% [at 18.6 µM] | fluorescence, % of fluorescent control [20] -0.0111% [at 18.6 µM] | fluorescence, % of fluorescein control [14] 0.0209% [at 18.6 µM] | fluorescence, % of fluorescent control [15] -0.0068% [at 18.6 µM] | Potency [16]

CCOc1cc(N)c(Cl)cc1C(=O)NCC1CN(Cc2ccc(F)cc2)CCO1 (stereo unspecified)
inactive: Potency [1] | Potency [2] | Potency [3] | Potency [4] | Potency [5] | outcome [7] | outcome [18] | Potency [8] | outcome [9] | Potency [10] | outcome [11] | outcome [12] | outcome [13] | Potency [20] | outcome [14] | Potency [15] | Potency [16] | Potency [17]
